The results in this text go back to PubChem BioAssay.

Experiment [1] can be described thus: optical density shifts of acrAB sulA E. coli – strain DRC41, OD650, 48 h, E. coli filamentation inducer project, primary screen (AID 1152).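 Further: E. coli MC1000 strain DRC41 lacking acrAB efflux pump and sulA.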 As to conditions: higher = more signal, called active from +8 up or from −8 down.
Experiment [2] is described as follows: probe aLefty1 binding on compound microarray – biochemical, small-molecule microarray, 635/667 nm fluorescence, primary screen (AID 1153).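 Further: score merges spot fluorescence with signal-to-noise ratio from the scanned slide images.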 The note with it: higher = more signal.
Experiment [3] is described as follows: plasmodial surface anion channel blockers, osmotic lysis – cell-based, P. falciparum Indochina, OD700, 1 h, primary screen (AID 1154). The note with it: P. falciparum Indochina infected RBC osmotic lysis, higher = more signal, called active from +8 up or from −8 down.
Experiment [4] can be described thus: plasmodial surface anion channel blockers, osmotic lysis – cell-based, P. falciparum Indochina, OD700, 2 h, primary screen (AID 1155).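 Further: lysis reports solute entry through the parasite surface anion channel PSAC.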 The note with it: P. falciparum Indochina infected erythrocytes, higher = more signal, called active from +8 up or from −8 down.
Experiment [5] in a line: changes in parasitized red cell lysis, either direction – P. falciparum Indochina, OD700, 3 h, PSAC antagonist project, primary screen (AID 1156). The note with it: P. falciparum-infected erythrocytes, osmotic lysis, higher = more signal, called active from +8 up or from −8 down.
The nature of experiment [6]: plasmodial surface anion channel blockers, osmotic lysis – cell-based, P. falciparum Indochina, OD700, 18 h, primary screen (AID 1157). The note with it: P. falciparum Indochina infected erythrocytes, osmotic lysis OD700, 18 h; higher = more signal, called active from +8 up or from −8 down.
The nature of experiment [7]: S6 kinase pathway phospho-S6 level changes – cell-based, A549, cytoblot, luminescence, serum-stimulated, primary screen (AID 1158).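 Further: serum-stimulated A549 lung adenocarcinoma cells; signal is phosphorylated S6 detected by cytoblot immunostaining with HRP secondary.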 As to conditions: 5 h, higher = more signal.
The target in experiment [8] is NADPH oxidase 2 (Homo sapiens) (UniProt P04839). Description: compounds shifting NOX2 Amplex Red fluorescence – cell-based, HEK293-NOX2, PMA-stimulated, NOX inhibitor project, primary screen (AID 1159). Further: test concentration not given here. As to conditions: 45 min, higher = more signal, called active from +8 up or from −8 down.
Experiment [9] deals with NADPH oxidase 4 (Homo sapiens) (UniProt Q9NPH5). The experiment is described as follows: compounds shifting NOX4 Amplex Red fluorescence – cell-based, HEK293-NOX4, tetracycline-induced, NOX inhibitor project, primary screen (AID 1160). As to conditions: HEK293-NOX4, Amplex Red H2O2 fluorescence, 45 min; higher = more signal, called active from +8 up or from −8 down.
Experiment [10] has as its target NADPH oxidase 5 (Homo sapiens) (UniProt Q96PH1). The experiment is described as follows: compounds shifting NOX5 Amplex Red fluorescence – cell-based, HEK293-NOX5, NOX inhibitor project, primary screen (AID 1161). As to conditions: HEK293-NOX5, ionomycin, 45 min, higher = more signal.

The source made the active and inactive calls.

Chain of NADPH oxidase 2 (Homo sapiens) (P04839 whole entry, looked up): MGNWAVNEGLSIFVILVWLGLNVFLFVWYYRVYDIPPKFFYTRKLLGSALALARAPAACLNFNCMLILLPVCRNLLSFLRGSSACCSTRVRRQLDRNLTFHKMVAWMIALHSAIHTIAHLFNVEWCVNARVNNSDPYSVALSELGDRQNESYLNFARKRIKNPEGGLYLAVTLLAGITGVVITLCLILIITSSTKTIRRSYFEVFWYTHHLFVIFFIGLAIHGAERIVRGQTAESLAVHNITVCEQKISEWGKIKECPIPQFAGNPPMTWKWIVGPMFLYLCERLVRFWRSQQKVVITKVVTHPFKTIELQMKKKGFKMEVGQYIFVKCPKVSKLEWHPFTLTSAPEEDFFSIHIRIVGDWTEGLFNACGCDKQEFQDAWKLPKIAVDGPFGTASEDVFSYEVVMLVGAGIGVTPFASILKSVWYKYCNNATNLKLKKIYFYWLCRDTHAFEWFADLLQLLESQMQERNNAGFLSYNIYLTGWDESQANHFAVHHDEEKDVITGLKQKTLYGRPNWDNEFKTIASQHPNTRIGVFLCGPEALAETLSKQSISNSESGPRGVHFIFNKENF
Chain of NADPH oxidase 4 (Homo sapiens) (Q9NPH5 whole entry, looked up): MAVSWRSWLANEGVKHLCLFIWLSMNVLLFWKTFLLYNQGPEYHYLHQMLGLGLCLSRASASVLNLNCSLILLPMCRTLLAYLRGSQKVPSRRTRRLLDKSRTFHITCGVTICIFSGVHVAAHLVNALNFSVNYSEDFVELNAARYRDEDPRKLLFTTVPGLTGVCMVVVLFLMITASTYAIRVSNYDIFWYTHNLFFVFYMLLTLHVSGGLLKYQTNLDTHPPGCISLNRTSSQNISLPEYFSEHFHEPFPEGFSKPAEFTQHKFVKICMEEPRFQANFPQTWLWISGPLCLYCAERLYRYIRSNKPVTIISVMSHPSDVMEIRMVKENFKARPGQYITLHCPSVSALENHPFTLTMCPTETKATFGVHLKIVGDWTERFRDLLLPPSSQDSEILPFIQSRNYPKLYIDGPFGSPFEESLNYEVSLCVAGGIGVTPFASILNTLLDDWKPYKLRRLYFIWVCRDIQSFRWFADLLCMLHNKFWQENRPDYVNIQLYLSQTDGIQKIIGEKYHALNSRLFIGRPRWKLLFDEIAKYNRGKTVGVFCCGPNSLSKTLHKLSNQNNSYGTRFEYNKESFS
Chain of NADPH oxidase 5 (Homo sapiens) (Q96PH1 whole entry, looked up): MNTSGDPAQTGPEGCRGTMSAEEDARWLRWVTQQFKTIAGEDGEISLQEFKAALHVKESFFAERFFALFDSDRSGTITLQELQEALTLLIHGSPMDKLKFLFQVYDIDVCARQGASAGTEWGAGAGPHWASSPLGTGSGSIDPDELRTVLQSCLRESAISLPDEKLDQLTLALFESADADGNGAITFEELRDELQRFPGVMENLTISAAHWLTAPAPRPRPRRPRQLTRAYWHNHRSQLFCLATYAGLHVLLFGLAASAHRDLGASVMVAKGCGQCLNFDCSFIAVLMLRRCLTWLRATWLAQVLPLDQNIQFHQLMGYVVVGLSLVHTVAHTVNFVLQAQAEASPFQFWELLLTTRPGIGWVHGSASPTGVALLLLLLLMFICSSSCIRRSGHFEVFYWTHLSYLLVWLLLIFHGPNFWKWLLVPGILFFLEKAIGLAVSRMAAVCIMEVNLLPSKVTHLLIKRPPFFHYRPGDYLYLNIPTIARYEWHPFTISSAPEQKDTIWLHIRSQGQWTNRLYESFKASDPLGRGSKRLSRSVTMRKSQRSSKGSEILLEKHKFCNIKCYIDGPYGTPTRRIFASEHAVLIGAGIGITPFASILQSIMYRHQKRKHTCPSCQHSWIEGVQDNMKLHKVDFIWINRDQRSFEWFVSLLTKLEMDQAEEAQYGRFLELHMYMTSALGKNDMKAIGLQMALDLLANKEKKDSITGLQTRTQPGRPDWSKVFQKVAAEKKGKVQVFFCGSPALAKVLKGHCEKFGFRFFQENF

For `CC(C)C(=C=CC[C@H](O)c1ccccc1OCCO)CCO`, the z-score in [1] is -0.42 (inactive); in experiment [3], 2.08 (inactive); in [4] it was -0.0743 (inactive); in experiment [5], -0.163 (inactive); in experiment [6] it was 0.013 (inactive); in [7], -0.2. In addition, the z-score was -0.353 (inactive) in experiment [8], 0.323 (inactive) in experiment [9] and -0.738 in experiment [10]. Besides, the composite z-score in [2] was -0.0576.
`CCOC(=O)N1C(c2ccc(OCCCO)cc2)=NC(C(=O)OC)N1C(=O)OCC` (stereo not given): the z-score was 1.28 (inactive) in experiment [1]; 20.5 (active) in experiment [3]; 2.44 (inactive) in experiment [4]; 0.873 (inactive) in experiment [5]; -1.07 (inactive) in experiment [6]; 1.02 in experiment [7]. Also, the z-score is -1.43 (inactive) in experiment [8], 0.403 (inactive) in experiment [9] and 0.203 in [10]. This compound had a composite z-score in experiment [2] of 0.371.
For `[N-]=[N+]=NCc1ccccc1[C@H]1OC(c2ccc(OCCCO)cc2)=N[C@@]1(Cc1ccccc1)C(=O)NCC(O)CO` (stereo not given in full), the z-score in experiment [1] is -0.112 (inactive); in experiment [3], 25.4 (active); in experiment [4], 12.1 (active); in experiment [5] it was 1.87 (inactive); in experiment [6], 1.67 (inactive); in [7], -0.09. For the same compound, the z-score was 0.046 (inactive) in experiment [8], 0.497 (inactive) in [9] and -0.796 in experiment [10]. The composite z-score in experiment [2] is 1.61.
In the case of `Cc1ccc(F)cc1S(=O)(=O)N[C@@H]1CCN(Cc2ccc(C(F)(F)F)cc2)C1`, the z-score in [1] was -5.36 (inactive); in [3] it was 4.85 (inactive); in experiment [4], 1.15 (inactive); in [5] it was 0.129 (inactive); in experiment [6] it was 0.624 (inactive); in [7], -0.147. Moreover, the z-score in experiment [8] was -0.344 (inactive); in [9] it was -1.19 (inactive); in [10], -2. In experiment [2], the composite z-score is -0.152.
As to `[N-]=[N+]=Nc1ccccc1[C@@H]1OC(c2ccc(OCCCO)cc2)=N[C@]1(CCS(=O)(=O)c1ccccc1)C(=O)O`, the z-score is 0.604 (inactive) in experiment [1]; 28.8 (active) in experiment [3]; 24.4 (active) in [4]; 0.971 (inactive) in experiment [5]; 4.63 (inactive) in experiment [6]; -0.067 in experiment [7]. The z-score in [8] is -2.5 (inactive); in experiment [9], -0.0168 (inactive); in experiment [10] it was 0.778. Moreover, in experiment [2], the composite z-score worked out at 0.568.
For the compound `Cc1cc(C)c(C(O)C2C=CC3C(=O)NC(=O)C3N2Nc2ccccn2)c(C)c1` (stereo not given), the z-score is -1.14 (inactive) in experiment [1]; 1.02 (inactive) in experiment [3]; 0.742 (inactive) in experiment [4]; -0.0209 (inactive) in [5]; 1.07 (inactive) in experiment [6]; -1.25 in experiment [7]. In addition, the z-score in [8] is -1.49 (inactive); in experiment [9], -1.33 (inactive); in experiment [10], -2.12. Further, the composite z-score in [2] is 0.469.
Regarding `CCOC(=O)C1=CC[C@@H](c2ccccc2)N(S(=O)(=O)c2ccc(C)cc2)[C@H]1c1ccc(C#N)cc1`, the z-score in [1] is -1.38 (inactive); in [3] it was 1.92 (inactive); in experiment [4] it was 0.858 (inactive); in [5], 0.224 (inactive); in experiment [6], 0.705 (inactive); in experiment [7], -0.882. The z-score in experiment [8] was 0.428 (inactive); in [9], -1.1 (inactive); in [10] it was 0.0836. The same compound yielded a composite z-score in experiment [2] of 0.161.
As for `C[N+](C)(C)CCCC[C@@H]1NC(=O)[C@H]2C[C@@H](C(=O)O)[C@@H](c3cccc(OCCO)c3)N2C1=O`, the z-score is -0.0215 (inactive) in experiment [1]; 1.15 (inactive) in [3]; 0.729 (inactive) in [4]; -1.43 (inactive) in experiment [5]; 0.252 (inactive) in experiment [6]; 0.743 in experiment [7]. The z-score is 0.114 (inactive) in experiment [8], 0.0916 (inactive) in [9] and 0.986 in experiment [10]. The same compound had a composite z-score in [2] of 1.69.
Take `CN1C(=O)C2C=CC(C(O)C3=C[C@H]4C[C@@H](C3)C4(C)C)N(Nc3ccc([N+](=O)[O-])cc3[N+](=O)[O-])C2C1=O` (stereo not given in full): the z-score was -0.794 (inactive) in experiment [1]; 3.59 (inactive) in experiment [3]; 1.27 (inactive) in experiment [4]; 1.06 (inactive) in experiment [5]; 1.05 (inactive) in experiment [6]; -0.456 in [7]. Further, the z-score is 0.0656 (inactive) in experiment [8], -0.0391 (inactive) in [9] and -1.2 in [10]. This compound also showed a composite z-score in experiment [2] of 0.271.
Regarding `CCOC(=O)C[C@H]1[C@H](OC(=O)c2cc3ccccc3oc2=O)[C@@H](NC(=O)c2ccc3ccccc3c2)c2cc(OCCCO)ccc2N1C(=O)c1ccccc1`, the z-score was 0.734 (inactive) in experiment [1]; 1.22 (inactive) in experiment [3]; -1.04 (inactive) in experiment [4]; 0.519 (inactive) in [5]; -2.59 (inactive) in experiment [6]; 1.2 in experiment [7]. In addition, the figures for the z-score in [8], in experiment [9] and in [10] were -0.539 (inactive), -0.928 (inactive) and 0.53, respectively. The same compound showed a composite z-score in [2] of 0.201.
As for `CN(C)CCCCCCNC(=O)[C@@H]1C[C@@H]2C(=O)N[C@@H](Cc3ccccc3)C(=O)N2[C@@H]1c1cccc(OCCO)c1`, the z-score in experiment [1] is 0.392 (inactive); in [3] it was 3.81 (inactive); in experiment [4], 0.415 (inactive); in experiment [5], 0.407 (inactive); in experiment [6] it was 0.154 (inactive); in experiment [7] it was -0.243. The z-score was 1.08 (inactive) in experiment [8], 1.4 (inactive) in experiment [9] and 1.4 in experiment [10]. This compound also returned a composite z-score in experiment [2] of 0.073.
With `CC(C)OC(=O)C1=CCC(c2cccc(Cl)c2)O1` (stereo not given), the z-score in experiment [1] is 0.504 (inactive); in [3], 26 (active); in experiment [4], 6.53 (inactive); in experiment [5] it was 0.751 (inactive); in [6], 0.296 (inactive); in experiment [7], 1.8. The z-score was -3.89 (inactive) in [8], -2.1 (inactive) in [9] and -4.96 in [10]. Also, in experiment [2], the composite z-score is -0.142.
On to `C=C(C(=O)CC[C@@H](OC(C)=O)c1ccc(OCCO)cc1)C(C)C`, for which the z-score in [1] is 0.0045 (inactive); in experiment [3], 3.04 (inactive); in [4], 0.584 (inactive); in [5], 0.652 (inactive); in [6], 0.332 (inactive); in [7], -0.579. Further, the z-score is -1.37 (inactive) in experiment [8], -1.21 (inactive) in experiment [9] and -1.77 in [10]. The composite z-score in [2] is -0.142.
